# Test results: PubChem BioAssay (EPA / NIEHS)
# Where “and” joins values, the source holds several entries; their conditions need not be identical. Equal entries are not always repeated. Results filed as inconclusive are left out. The source holds several records for some structures; these can differ, active in one and inactive in another. Calls of active or inactive are those of the source. Rule for the calls, unless noted: active = hit-call score of the fitted dose curve at least 0.9, where 1 is the maximum; inconclusive = response in the unintended direction; inactive = score below 0.9.
# Key:
# [1] = ATG_TCF_b_cat_CIS: Attagene CIS-FACTORIAL HepG2 Assay for human T-Cell-Factor with beta-catenin (TCF/b-cat) (AID 2282965; active = hit-call score of the fitted dose curve at least 0.9, where 1 is the maximum; inactive = score below 0.9); settings: HepG2 TCF/beta-catenin cis-reporter transcription, actives raise or lower the signal
# Method in brief: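 HepG2, transient MRTU transfection, cis-element-driven reporters (endogenous TFs). 24 h compound exposure. Readout: reporter mRNA by RT-PCR + 6-FAM primer extension, HpaI digest, capillary electrophoresis. Gain/loss fit vs DMSO baseline.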
# [2] = ATG_TAL_CIS: Attagene CIS-FACTORIAL HepG2 Assay for human TAL Basal Promoter (AID 2282966; active = hit-call score of the fitted dose curve at least 0.9, where 1 is the maximum; inactive = score below 0.9;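 note: background control endpoint measuring basal TAL promoter reporter mRNA not a specific factor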); settings: HepG2 Attagene cis-factorial TAL promoter reporter; actives raise or lower the signal
# Method in brief: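 Basal-promoter background-control endpoint from a multiplexed HepG2 reporter panel. Cells were exposed 24 h, then reporter mRNA was read by RT-PCR/CE fluorescence and fitted in both directions relative to DMSO.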
# [3] = ATG_TGFb_CIS: Attagene CIS-FACTORIAL HepG2 Assay for human Transforming Growth Factor (TGF) (AID 2282967; active = hit-call score of the fitted dose curve at least 0.9, where 1 is the maximum; inactive = score below 0.9); settings: HepG2 Attagene CIS TGFb reporter, mRNA transcription; actives raise or lower the signal
# Method in brief: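 Bidirectional fitting relative to DMSO gave the endpoint. Underlying data: reporter mRNA from HepG2 cells carrying transiently transfected cis-regulated reporter constructs, harvested 24 h after dosing and analyzed by RT-PCR and capillary electrophoresis.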
# [4] = ATG_VDRE_CIS: Attagene CIS-FACTORIAL HepG2 Assay for human Vitamin D Receptor Element (VDRE) (AID 2282968; active = hit-call score of the fitted dose curve at least 0.9, where 1 is the maximum; inactive = score below 0.9); settings: HepG2 VDRE cis-reporter transcription, actives raise or lower the signal
# Method in brief: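 Compounds were applied for 24 h to HepG2 cells transfected with promoter-regulated reporter units. Total RNA was reverse-transcribed, and reporter amplicons were fluorescently labelled and sized by capillary electrophoresis.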
# [5] = molecular target: X-box-binding protein 1 (Homo sapiens) (UniProt P17861); assay: ATG_Xbp1_CIS: Attagene CIS-FACTORIAL HepG2 Assay for human X-box Binding Protein 1 (XBP1) (AID 2282972; active = hit-call score of the fitted dose curve at least 0.9, where 1 is the maximum; inactive = score below 0.9); settings: HepG2 XBP1 cis-element reporter, Attagene multiplex; actives raise or lower the signal
# Method in brief: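 Human hepatoma HepG2, cis-element reporter system, 24 h treatment; mRNA quantified by RT-PCR/CE fluorescence; fit relative to DMSO.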
# [6] = ATG_M_19_TRANS: Attagene TRANS-FACTORIAL HepG2 Assay for M19 Transcription Factor (Internal Marker) (AID 2282974); settings: HepG2 Attagene TRANS-FACTORIAL M19 internal marker reporter
# Method in brief: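 Using RT-PCR and capillary electrophoresis, reporter mRNA from transiently transfected human HepG2 cells was quantified following 24 h exposure; activity was fitted in the positive direction against DMSO.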
# [7] = molecular target: Glucocorticoid receptor (Homo sapiens) (UniProt P04150); assay: ATG_GR_TRANS: Attagene TRANS-FACTORIAL HepG2 Assay for human Glucocorticoid Receptor (GR) (AID 2282978); settings: HepG2 Attagene TRANS GR reporter, mRNA transcription;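 note: activators score as hits since higher reporter transcript over DMSO is fitted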
# Method in brief: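 Exogenous NR-GAL4 fusion activity was assessed through induced GAL4-UAS reporter transcripts in transfected human HepG2 cells, quantified after 24 h by RT-PCR and fluorescent capillary electrophoresis with DMSO as baseline.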
# [8] = molecular target: Oxysterols receptor LXR-alpha (Homo sapiens) (UniProt Q13133); assay: ATG_LXRa_TRANS: Attagene TRANS-FACTORIAL HepG2 Assay for human Liver X Receptor alpha (LXRa) (AID 2282980); settings: HepG2 Attagene TRANS reporter, LXRa transactivation
# Method in brief: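 HepG2 cells transiently transfected with GAL4-UAS reporter units for chimeric NR-Gal4 proteins, exposed to chemicals for 24 h. Reporter mRNA quantified by RT-PCR and capillary electrophoresis; gain of signal fitted relative to DMSO.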
# [9] = molecular target: Oxysterols receptor LXR-beta (Homo sapiens) (UniProt P55055); assay: ATG_LXRb_TRANS: Attagene TRANS-FACTORIAL HepG2 Assay for human Liver X Receptor beta (LXRb) (AID 2282981); settings: HepG2 Attagene TRANS GAL4-LXRb reporter, mRNA
# Method in brief: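 Multiplexed reporter assay, HepG2, 24 h dosing. Fluorescence of labelled RT-PCR products after capillary electrophoresis gives transcript level; positive fitting direction relative to DMSO.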
# [10] = molecular target: Hepatocyte nuclear factor 4-alpha (Homo sapiens) (UniProt P41235); assay: ATG_HNF4a_TRANS: Attagene TRANS-FACTORIAL HepG2 Assay for human Hepatocyte Nuclear Factor 4 alpha (HNF4a) (AID 2282982); settings: HepG2 HNF4a transactivation reporter, mRNA readout
# Method in brief: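 Endpoint reflects transcriptional activation of a GAL4-UAS reporter by an HNF4a-GAL4 chimera in transfected HepG2 cells, 24 h post-dosing. Fluorescence from RT-PCR products separated by capillary electrophoresis; DMSO baseline.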
# [11] = molecular target: Nuclear receptor subfamily 4 group A member 2 (Homo sapiens) (UniProt P43354); assay: ATG_NURR1_TRANS: Attagene TRANS-FACTORIAL HepG2 Assay for human Nuclear Receptor Related Protein 1 (NURR1) (AID 2282985); settings: HepG2 Attagene TRANS reporter, mRNA readout
# Method in brief: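 Endpoint: reporter mRNA increase relative to DMSO. HepG2 cells transfected with reporter units, treated 24 h; RNA processed by RT-PCR, labelling, HpaI digestion and capillary electrophoresis.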
# [12] = molecular target: Transcriptional activator Myb (Homo sapiens) (UniProt P10242); assay: ATG_Myb_CIS: Attagene CIS-FACTORIAL HepG2 Assay for human Myeloblastosis (Myb) Proto-Oncogene Transcription Factor (AID 2282986; active = hit-call score of the fitted dose curve at least 0.9, where 1 is the maximum; inactive = score below 0.9); settings: HepG2 Attagene CIS-FACTORIAL Myb reporter transcription; actives raise or lower the signal
# Method in brief: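 In this HepG2 transient-transfection format, cis-regulated reporter mRNA is quantified 24 h post-dosing by RT-PCR with capillary electrophoresis, fitted bidirectionally to DMSO baseline.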
# [13] = molecular target: Nuclear receptor subfamily 1 group I member 3 (Homo sapiens) (UniProt Q14994); assay: ATG_CAR_TRANS: Attagene TRANS-FACTORIAL HepG2 Assay for human Constitutive Androstane Receptor (CAR) (AID 2282969); settings: HepG2 Attagene TRANS-FACTORIAL CAR reporter;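 note: activators raise reporter mRNA above DMSO so AC50 marks induction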
# Method in brief: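 Transiently transfected HepG2, multiplex TRANS reporters (CAR-Gal4 chimera driving GAL4-UAS reporter). 24 h dosing. Readout: reporter transcript by RT-PCR + capillary electrophoresis, fluorescence intensity; positive direction vs DMSO.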
# [14] = molecular target: Estrogen receptor (Homo sapiens) (UniProt P03372); assay: ATG_ERa_TRANS: Attagene TRANS-FACTORIAL HepG2 Assay for human Estrogen Receptor alpha (ERa) (AID 2282970); settings: HepG2 Attagene TRANS ERa GAL4 reporter, mRNA
# Method in brief: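 Gal4-fusion ERa transactivation, measured as reporter transcript level in transiently transfected HepG2 cells. Exposure 24 h; RT-PCR plus capillary electrophoresis with fluorescence detection.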
# [15] = molecular target: Bile acid receptor (Homo sapiens) (UniProt Q96RI1); assay: ATG_FXR_TRANS: Attagene TRANS-FACTORIAL HepG2 Assay for Farnesoid X Receptor (FXR) (AID 2282979); settings: HepG2 Attagene TRANS FXR-GAL4 reporter transcription;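 note: hits raise reporter mRNA above DMSO so AC50 marks FXR activation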
# Method in brief: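 HepG2 cells were transiently transfected with GAL4-UAS reporters driven by chimeric NR-Gal4 proteins and dosed for 24 h. Reporter mRNA was quantified by RT-PCR, fluorescent labelling, HpaI digestion and capillary electrophoresis, with gain of signal scored versus DMSO.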
# [16] = ATG_M_06_TRANS: Attagene TRANS-FACTORIAL HepG2 Assay for M06 Transcription Factor (Internal Marker) (AID 2282983); settings: HepG2 Attagene TRANS M06 internal marker reporter
# Method in brief: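 mRNA levels of a reporter transcript, quantified as FAM fluorescence on capillary electrophoresis, served as readout. HepG2 cells expressing exogenous GAL4-chimera reporter constructs were exposed for 24 h. Gain of signal over DMSO was evaluated.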
# [17] = ATG_M_32_TRANS: Attagene TRANS-FACTORIAL HepG2 Assay for M32 Transcription Factor (Internal Marker) (AID 2282984); settings: HepG2 Attagene TRANS M32 internal marker reporter;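 note: transcript level of a background control reporter unit measured by RT-PCR and capillary electrophoresis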
# Method in brief: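 Internal-marker readout from a multiplexed transcription reporter panel. HepG2 cells were transfected with GAL4-UAS reporter units, treated 24 hours, and reporter transcript levels determined by fluorescence after RT-PCR and capillary separation.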
# [18] = molecular target: Steroid hormone receptor ERR1 (Homo sapiens) (UniProt P11474); assay: ATG_ERRa_TRANS: Attagene TRANS-FACTORIAL HepG2 Assay for human Estrogen-Related Receptor alpha (ERRa) (AID 2282971); settings: HepG2 Attagene TRANS reporter, ERRa transactivation
# Method in brief: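 HepG2 cells transiently transfected with GAL4-UAS reporter units and chimeric NR-Gal4 constructs; after 24 hour compound incubation, reporter mRNA quantified by RT-PCR, fluorescent labelling and capillary electrophoresis, gain of signal versus DMSO.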
# [19] = molecular target: Estrogen-related receptor gamma (Homo sapiens) (UniProt P62508); assay: ATG_ERRg_TRANS: Attagene TRANS-FACTORIAL HepG2 Assay for human Estrogen-Related Receptor gamma (ERRg) (AID 2282977); settings: HepG2 Attagene TRANS reporter, ERRg transactivation;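 note: hits increase reporter signal over DMSO so potencies reflect activators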
# Method in brief: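 Induction of reporter transcripts through a chimeric NR-Gal4 protein is quantified in transfected human HepG2 liver cells after 24 h chemical exposure, using RT-PCR with capillary electrophoresis detection and DMSO as baseline.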
# Oxysterols receptor LXR-beta (Homo sapiens), sequence (P55055 whole entry, looked up, the tested form may be a part): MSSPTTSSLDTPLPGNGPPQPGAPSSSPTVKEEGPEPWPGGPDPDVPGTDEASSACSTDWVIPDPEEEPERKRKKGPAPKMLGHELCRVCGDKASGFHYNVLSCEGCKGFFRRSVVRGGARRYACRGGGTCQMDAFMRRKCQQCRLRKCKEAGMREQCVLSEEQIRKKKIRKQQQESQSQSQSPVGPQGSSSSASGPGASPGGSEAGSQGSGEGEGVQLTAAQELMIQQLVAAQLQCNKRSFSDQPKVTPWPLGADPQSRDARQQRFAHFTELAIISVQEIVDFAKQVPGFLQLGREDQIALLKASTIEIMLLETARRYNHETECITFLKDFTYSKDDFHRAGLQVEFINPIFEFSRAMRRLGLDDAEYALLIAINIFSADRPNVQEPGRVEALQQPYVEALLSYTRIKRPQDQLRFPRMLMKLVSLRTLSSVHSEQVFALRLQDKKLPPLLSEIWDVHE
# Oxysterols receptor LXR-alpha (Homo sapiens), sequence (Q13133 whole entry, looked up, the tested form may be a part): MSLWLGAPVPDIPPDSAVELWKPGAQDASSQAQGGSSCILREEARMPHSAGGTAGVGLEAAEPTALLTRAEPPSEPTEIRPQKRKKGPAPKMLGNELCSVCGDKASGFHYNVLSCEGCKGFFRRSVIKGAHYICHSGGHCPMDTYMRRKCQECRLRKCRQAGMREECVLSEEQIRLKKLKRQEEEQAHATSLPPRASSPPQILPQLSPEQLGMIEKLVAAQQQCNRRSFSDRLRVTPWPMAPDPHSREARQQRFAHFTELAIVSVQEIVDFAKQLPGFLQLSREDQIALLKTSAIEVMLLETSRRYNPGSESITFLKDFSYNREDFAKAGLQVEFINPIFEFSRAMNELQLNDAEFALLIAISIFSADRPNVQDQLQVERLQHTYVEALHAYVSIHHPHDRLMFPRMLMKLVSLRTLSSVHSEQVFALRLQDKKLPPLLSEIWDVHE
# X-box-binding protein 1 (Homo sapiens), sequence (P17861 whole entry, looked up): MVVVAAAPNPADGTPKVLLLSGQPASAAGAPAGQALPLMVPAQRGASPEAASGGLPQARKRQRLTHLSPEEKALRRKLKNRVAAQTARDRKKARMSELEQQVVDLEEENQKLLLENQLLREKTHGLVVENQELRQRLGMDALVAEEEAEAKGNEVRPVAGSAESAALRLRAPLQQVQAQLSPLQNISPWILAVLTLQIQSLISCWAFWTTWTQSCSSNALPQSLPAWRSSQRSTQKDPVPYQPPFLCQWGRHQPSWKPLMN
# Hepatocyte nuclear factor 4-alpha (Homo sapiens), sequence (P41235 whole entry, looked up, the tested form may be a part): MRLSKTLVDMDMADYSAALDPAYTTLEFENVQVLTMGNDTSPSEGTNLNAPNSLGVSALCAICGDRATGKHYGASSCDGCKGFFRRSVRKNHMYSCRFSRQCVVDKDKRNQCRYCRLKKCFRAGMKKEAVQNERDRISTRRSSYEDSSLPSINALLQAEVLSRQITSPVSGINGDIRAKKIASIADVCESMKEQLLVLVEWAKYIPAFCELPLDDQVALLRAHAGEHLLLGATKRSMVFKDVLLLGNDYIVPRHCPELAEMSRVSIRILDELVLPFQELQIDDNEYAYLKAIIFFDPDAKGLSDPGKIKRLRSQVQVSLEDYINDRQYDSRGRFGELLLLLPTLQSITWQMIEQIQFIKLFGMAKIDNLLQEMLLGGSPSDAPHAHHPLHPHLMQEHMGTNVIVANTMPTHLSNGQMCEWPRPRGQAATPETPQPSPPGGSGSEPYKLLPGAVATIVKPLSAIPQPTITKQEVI
# Nuclear receptor subfamily 4 group A member 2 (Homo sapiens), sequence (P43354 whole entry, looked up): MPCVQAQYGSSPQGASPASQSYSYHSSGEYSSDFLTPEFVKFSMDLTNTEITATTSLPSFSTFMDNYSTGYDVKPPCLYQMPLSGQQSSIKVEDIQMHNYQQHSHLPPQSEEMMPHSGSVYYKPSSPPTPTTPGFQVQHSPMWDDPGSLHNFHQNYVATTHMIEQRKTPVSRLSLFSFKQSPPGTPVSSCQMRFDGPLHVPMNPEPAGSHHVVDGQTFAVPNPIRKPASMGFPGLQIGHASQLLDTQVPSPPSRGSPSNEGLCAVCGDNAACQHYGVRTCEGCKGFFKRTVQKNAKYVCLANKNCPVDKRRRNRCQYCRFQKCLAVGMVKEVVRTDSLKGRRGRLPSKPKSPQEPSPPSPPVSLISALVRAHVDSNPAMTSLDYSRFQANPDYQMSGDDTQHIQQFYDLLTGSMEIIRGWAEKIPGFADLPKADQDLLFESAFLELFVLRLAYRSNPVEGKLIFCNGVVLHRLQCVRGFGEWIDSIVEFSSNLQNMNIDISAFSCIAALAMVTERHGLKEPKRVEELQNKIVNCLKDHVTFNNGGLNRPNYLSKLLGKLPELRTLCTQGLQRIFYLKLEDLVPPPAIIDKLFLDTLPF
# Glucocorticoid receptor (Homo sapiens), sequence (P04150 whole entry, looked up, the tested form may be a part): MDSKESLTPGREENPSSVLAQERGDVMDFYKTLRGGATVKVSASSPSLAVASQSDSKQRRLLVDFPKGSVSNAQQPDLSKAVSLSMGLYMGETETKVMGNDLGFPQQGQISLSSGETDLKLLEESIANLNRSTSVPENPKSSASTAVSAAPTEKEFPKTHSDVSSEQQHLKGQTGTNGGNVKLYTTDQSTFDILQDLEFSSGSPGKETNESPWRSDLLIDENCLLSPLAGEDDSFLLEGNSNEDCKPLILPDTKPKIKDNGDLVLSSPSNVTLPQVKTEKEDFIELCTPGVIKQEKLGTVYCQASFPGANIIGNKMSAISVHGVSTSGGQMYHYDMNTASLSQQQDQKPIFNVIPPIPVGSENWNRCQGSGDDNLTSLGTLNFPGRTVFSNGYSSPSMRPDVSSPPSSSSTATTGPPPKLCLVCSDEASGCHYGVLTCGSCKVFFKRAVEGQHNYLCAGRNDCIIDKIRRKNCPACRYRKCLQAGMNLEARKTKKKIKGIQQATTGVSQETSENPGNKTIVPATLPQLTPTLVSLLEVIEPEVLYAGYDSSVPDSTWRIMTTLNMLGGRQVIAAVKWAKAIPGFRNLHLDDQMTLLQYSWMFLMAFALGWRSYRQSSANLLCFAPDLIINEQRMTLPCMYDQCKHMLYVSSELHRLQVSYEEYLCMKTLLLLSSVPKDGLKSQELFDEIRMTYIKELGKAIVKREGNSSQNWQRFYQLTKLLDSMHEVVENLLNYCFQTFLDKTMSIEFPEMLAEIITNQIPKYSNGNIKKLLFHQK
# Estrogen receptor (Homo sapiens), sequence (P03372 whole entry, looked up, the tested form may be a part): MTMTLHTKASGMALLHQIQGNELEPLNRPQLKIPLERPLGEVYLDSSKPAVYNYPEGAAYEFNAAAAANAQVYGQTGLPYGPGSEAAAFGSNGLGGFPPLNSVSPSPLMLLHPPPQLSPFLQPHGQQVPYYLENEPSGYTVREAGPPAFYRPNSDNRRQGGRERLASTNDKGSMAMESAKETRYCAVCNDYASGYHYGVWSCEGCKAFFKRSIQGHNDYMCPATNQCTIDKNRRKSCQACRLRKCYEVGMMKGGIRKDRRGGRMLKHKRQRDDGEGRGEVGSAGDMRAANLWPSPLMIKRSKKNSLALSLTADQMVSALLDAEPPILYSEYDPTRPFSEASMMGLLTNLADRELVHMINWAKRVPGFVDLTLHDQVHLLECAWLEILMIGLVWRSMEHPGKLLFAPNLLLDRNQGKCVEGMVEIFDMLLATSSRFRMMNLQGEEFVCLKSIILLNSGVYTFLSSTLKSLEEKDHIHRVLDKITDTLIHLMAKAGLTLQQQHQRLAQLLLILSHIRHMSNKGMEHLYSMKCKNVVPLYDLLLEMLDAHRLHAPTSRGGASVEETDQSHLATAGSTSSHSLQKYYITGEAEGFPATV
# Transcriptional activator Myb (Homo sapiens), sequence (P10242 whole entry, looked up): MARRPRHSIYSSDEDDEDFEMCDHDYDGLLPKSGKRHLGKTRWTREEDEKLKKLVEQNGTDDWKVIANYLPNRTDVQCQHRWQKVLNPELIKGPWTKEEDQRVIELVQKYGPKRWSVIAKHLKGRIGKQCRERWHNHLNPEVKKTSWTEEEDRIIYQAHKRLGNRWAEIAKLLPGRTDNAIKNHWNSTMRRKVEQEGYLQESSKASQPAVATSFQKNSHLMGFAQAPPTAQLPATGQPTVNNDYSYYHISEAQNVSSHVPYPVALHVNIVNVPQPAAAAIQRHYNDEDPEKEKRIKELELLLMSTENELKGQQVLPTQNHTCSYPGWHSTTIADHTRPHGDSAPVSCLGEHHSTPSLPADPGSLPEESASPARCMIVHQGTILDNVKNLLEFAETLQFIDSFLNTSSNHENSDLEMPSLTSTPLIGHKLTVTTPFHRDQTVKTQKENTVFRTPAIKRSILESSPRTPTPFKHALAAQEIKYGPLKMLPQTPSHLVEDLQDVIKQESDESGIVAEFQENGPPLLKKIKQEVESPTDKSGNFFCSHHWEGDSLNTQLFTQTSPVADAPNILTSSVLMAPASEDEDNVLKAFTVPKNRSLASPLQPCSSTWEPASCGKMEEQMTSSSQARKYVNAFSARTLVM
# Nuclear receptor subfamily 1 group I member 3 (Homo sapiens), sequence (Q14994 whole entry, looked up, the tested form may be a part): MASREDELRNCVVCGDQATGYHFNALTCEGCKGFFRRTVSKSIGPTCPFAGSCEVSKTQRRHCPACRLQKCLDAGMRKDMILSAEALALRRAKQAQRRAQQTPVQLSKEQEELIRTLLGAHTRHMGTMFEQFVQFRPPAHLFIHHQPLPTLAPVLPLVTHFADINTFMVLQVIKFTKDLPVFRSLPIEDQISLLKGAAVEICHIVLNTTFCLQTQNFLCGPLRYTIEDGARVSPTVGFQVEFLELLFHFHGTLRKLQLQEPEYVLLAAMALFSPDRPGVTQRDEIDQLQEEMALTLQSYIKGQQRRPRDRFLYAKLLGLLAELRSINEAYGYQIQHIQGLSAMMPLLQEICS
smiles,measurement,setting,value
O=C(c1ccc(OCCN2CCCCC2)cc1)c1c(-c2ccc(O)cc2)sc2cc(O)ccc12,AC50,[1],11.1 µM (active) and 15.5 µM (active)
same,outcome,[1],inactive
same,AC50,[2],20.4 µM (active) and 11.1 µM (active)
same,outcome,[2],inactive
same,AC50,[3],14.7 µM (active)
same,outcome,[3],inactive
same,outcome,[4],inactive
same,AC50,[5],11.1 µM (active) and 8.64 µM (active) and 12 µM (active)
same,outcome,[5],inactive
same,outcome,[6],inactive
same,outcome,[7],inactive
same,outcome,[8],inactive
same,outcome,[9],inactive
same,outcome,[10],inactive
same,outcome,[11],inactive
same,AC50,[12],18.5 µM (active)
same,outcome,[12],inactive
CCC(C)(CCCC(C)C)OC(C)=O (centres undefined),outcome,[1],inactive
same,outcome,[2],inactive
same,outcome,[3],inactive
same,outcome,[4],inactive
same,outcome,[13],inactive
same,outcome,[14],inactive
same,outcome,[5],inactive
same,outcome,[7],inactive
same,outcome,[15],inactive
same,outcome,[8],inactive
same,outcome,[10],inactive
same,outcome,[16],inactive
same,outcome,[17],inactive
same,outcome,[12],inactive
Brc1cc(Br)cc(Br)c1,outcome,[1],inactive
same,outcome,[2],inactive
same,AC50,[3],100 µM (active)
same,AC50,[4],65 µM (active)
same,outcome,[13],inactive
same,outcome,[14],inactive
same,outcome,[18],inactive
same,outcome,[5],inactive
same,outcome,[19],inactive
same,outcome,[7],inactive
same,outcome,[15],inactive
same,outcome,[9],inactive
same,outcome,[10],inactive
same,outcome,[16],inactive
same,outcome,[17],inactive
same,outcome,[11],inactive
same,outcome,[12],inactive
CCCCC1CCCCC(=O)O1 (centres undefined),outcome,[1],inactive
same,outcome,[2],inactive
same,outcome,[3],inactive
same,outcome,[4],inactive
same,outcome,[13],inactive
same,outcome,[14],inactive
same,outcome,[5],inactive
same,outcome,[6],inactive
same,outcome,[19],inactive
same,outcome,[7],inactive
same,outcome,[9],inactive
same,outcome,[10],inactive
same,outcome,[12],inactive
CC(C)N(c1ccccc1)C(C)C,outcome,[1],inactive
same,outcome,[2],inactive
same,outcome,[3],inactive
same,outcome,[4],inactive
same,outcome,[13],inactive
same,outcome,[14],inactive
same,outcome,[5],inactive
same,outcome,[7],inactive
same,outcome,[9],inactive
same,outcome,[10],inactive
same,outcome,[16],inactive
same,outcome,[11],inactive
same,outcome,[12],inactive
